Out of some 150,000 compounds screened, about 100 (0.067%) were called active. The list comes from a sample in which actives are over-represented; it also holds similar structures and randomly drawn compounds. Values without a mark were called inactive.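 Rule for the calls: active = inhibition above the mean plus 3 SD of compounds within the control limits, set per campaign (cut at about 38% in these data); inactive = the rest.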
Test: reduced ATP in mature Plasmodium gametocytes – ATP luminescence, HTS, primary screen (AID 743093);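 note: 0% = DMSO wells and 100% = medium only without gametocytes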
Settings: P. falciparum stage V gametocytes, 24 h, at 10.9 µM, stronger effect = higher value

Row | Compound | inhibition
1 | COc1cc(NC(=O)c2ccc(CNc3c(N4CCCC4)c(=O)c3=O)cc2)cc(OC)c1OC | -11.3%
2 | CC1CN(c2nc(Nc3ccccc3)nc(N)c2[N+](=O)[O-])CC(C)O1 (stereo not drawn) | -1.38%
3 | COc1ccc(C(C#N)(CC(=O)O)c2cnccn2)cc1OC (stereo not drawn) | -25%
4 | CCC(=O)Nc1ccc(C(=O)NNC(=O)c2ccc(Cl)cc2)cc1 | 1.21%
5 | CC(C)Cc1nnc(NC(=O)CCc2ccccc2)s1 | -5.6%
6 | C=CC[C@@H](CC(=O)N[C@@H](CO)Cc1ccccc1)C(=O)NCCOC(=O)[C@@H](CC=C)CC(=O)OC(C)(C)C | -18.1%
7 | COc1ccccc1-c1nnc(-c2ccc(F)cc2)o1 | -17.9%
8 | CC(=O)c1ccc(NC(=O)C(C)N(C)CC(=O)Nc2ccccc2Cl)cc1 (stereo not drawn) | -5.51%
9 | CCN1C(=S)N[C@@H](CCc2ccccc2)[C@H](C(=O)OC)[C@H]1C | 12.5%
10 | COC(=O)c1ccc(COc2ccc(/C=N/NC(=O)C(=O)Nc3ccc(OC)cc3)cc2OC)o1 | 2.74%
11 | Nc1cccnc1Sc1ccccc1 | -1.9%
12 | Cc1noc(C)c1NC(=O)Nc1cccc2c1O[C@H](CN(C)S(=O)(=O)c1c(C)noc1C)[C@@H](C)CN([C@H](C)CO)C2=O | -15.7%
13 | COc1cccc(CNc2ncc(-c3ccccc3)n2C)c1 | -4.96%
14 | OC(CNC1CCCC1)COc1ccc(F)cc1 (stereo not drawn) | -4.99%
15 | Cc1cc(C)n(-c2ccc(Cl)c(C(=O)O)n2)n1 | 8.49%
16 | CC(=O)NS(=O)(=O)c1ccc(N/C(N)=N/c2nc(C)cc(C)n2)cc1 | 11.7%
17 | Cc1cccc(C)c1OCCN1CCOCC1 | -12.2%
18 | CCCc1nc2oc3c(=O)[nH]cnc3c2c2c1COC(C)(C)C2 | 8.46%
19 | CC(=O)c1ccc(N2Cc3ccccc3C2)cc1 | 9.41%
20 | O=c1[nH]cnc(O)c1C(c1ccc(F)cc1)c1c(O)nc[nH]c1=O | 0.56%
21 | NC1=NC(c2ccc([N+](=O)[O-])cc2)N(c2ccc(F)cc2)C(N)=N1 (stereo not drawn) | 9.95%
22 | COC(=O)[C@]1(C)N[C@H](c2ccc(-c3ccc(Cl)c(Cl)c3)cc2)[C@@H]2C(=O)N(C)C(=O)[C@@H]21 | 15.7%
23 | CCCn1c(=O)c(C(=O)Nc2cc(C)ccn2)c(O)c2ccccc21 | -14.8%
24 | O=C(C1CCC1)N1CCN(c2ccccc2)CC1 | 10.5%
25 | C/C(Cc1ccccc1)=N\NC(=O)CNC(=O)c1ccc2c(c1)OCCO2 | -4.02%
26 | CCOc1cc2ccccc2cc1C(=O)Nc1ccccn1 | 3.24%
27 | CCOC(=O)C1(CCOc2ccccc2)CCN(Cc2cc(OC)cc(OC)c2)CC1 | 9.31%

Row | Compound | inhibition
28 | O=C(CCl)N(Cc1cccc([N+](=O)[O-])c1)c1cccc(Cl)c1 | -7.41%
29 | CCCNC(=S)N1CCC(NC(=O)c2ccc(OC)cc2)CC1 | -3.26%
30 | COc1ccc(-c2c(C#Cc3ccccc3)c3ccccc3n2C)cc1 | -4.41%
31 | O=C(c1ccco1)N1CCN(C(=O)C2c3ccccc3Oc3ccccc32)CC1 | 42.8% (active)
32 | CCCCC(CC)CNCc1cccn1CCN1CCOCC1 (stereo not drawn) | -25.6%
33 | CCCn1c(C2CCCN2c2nc(-c3ccc(C)cc3)cs2)nc2cc(Cl)c(N3CCCCC3)cc21 (stereo not drawn) | 10.4%
34 | CCc1ccc(NC(=O)N[C@H](C(=O)O)C(C)CC)cc1 (stereo partly drawn) | -3.41%
35 | Cc1cc(N2CCN(c3ccccc3)CC2)nc(N2CCOCC2)n1 | -32.2%
36 | N#CCSc1nc(-c2ccccc2)nc2ccc(F)cc12 | -8.79%
37 | COc1cc(OC)cc(-c2sc3ccc(OC)cc3c2-c2ccc3cc[nH]c3c2)c1 | 5.06%
38 | Oc1c(Br)cc(/C=N/NC(=S)NCC2CCCO2)cc1Br (stereo not drawn) | -1.52%
39 | COc1ccc(N(CC(=O)NCCSCc2cccc(Cl)c2)S(C)(=O)=O)cc1 | 1.88%
40 | CCSCc1nc(N)nc(NCCc2ccccc2)n1 | -2.31%
41 | COc1cccc2oc(CCc3ccccc3)cc(=O)c12 | -20%
42 | COc1ccc(C(C)NC(=O)C2CCCC2)cc1 (stereo not drawn) | 7.38%
43 | O=C1C=C(c2cccc(Cl)c2O)C[C@@H](c2ccc(F)cc2)C1 | -16.5%
44 | CC(C)CCN1NC2(CCC(C)CC2)NC1=S (stereo not drawn) | 0.86%
45 | CCc1cc(CNC(=O)CC2C(=O)NCCN2Cc2ccccc2C(F)(F)F)on1 (stereo not drawn) | -0.11%
46 | COc1ccc(OCC(O)CN(C)C(=O)C(C)Oc2ccccc2)cc1 (stereo not drawn) | -38.3%
47 | C/C(=N/NC(=O)CN1CCN(S(=O)(=O)c2ccc(Br)cc2)CC1)c1ccncc1 | -12.4%
48 | CCOC(=O)c1c(N)sc2c1CCCC2=O | -6.75%
49 | CC(C)(C)NC(=O)/C(=C/c1cccnc1)NC(=O)c1ccco1 | -3.01%
50 | O=C(COc1ccccc1)N1CCN=C1SCc1cccc(F)c1 | 8.04%
51 | CN(c1ccc(OCC(=O)NC2=NCCS2)cc1)S(=O)(=O)c1ccc(F)cc1 | -8.94%
52 | O=C(O)CCC(=O)N(Cc1ccccc1)Cc1ccccc1 | -4.24%
53 | Cc1cc(C)cc(NC(=O)NC2CCN(CC(=O)Nc3cccc(Cl)c3C)CC2)c1 | -10.3%

— PubChem BioAssay AID743093 (The Scripps Research Institute Molecular Screening Center, 2013)
